Source: PubChem BioAssay
Luciferase inh – Photinus pyralis luciferase inhibition; purified P. pyralis luciferase, luminescence, biochemical; 76,000 compounds, 2.5% hits; Potency, µM (highest dose often 115 µM), usual class: inhibitors; P08659; note: nearly all actives have a fitted effect of over 65% in size
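Luminescence read by CCD imaging after purified firefly luciferase (10nM final) was added to substrate buffer holding 10uM D-luciferin and 10uM ATP, pH 7.5, pre-dosed with compound.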
hNpr1 antagonist – antagonists of human natriuretic peptide receptor Npr1 | P16066 | HEK293 hNpr1 GloSensor cGMP, ANP-stimulated luminescence | Potency, µM (titrated, usually from 46.3 µM), usual class: inhibitors | 76,000 compounds, 1.6% hits | AID 1347048; calls by dose curve; note: nearly all actives have a fitted effect of over 60% in size
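Compound pre-incubated 30 min at room temperature on GloSensor-loaded HEK293 cells stably carrying hNpr1 and the pGS-40F cGMP biosensor. Stimulation uses hNppA at 0.1 nM final; luminescence is taken at baseline and 20 min post-agonist.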
HEK293 tox – HEK 293 cell cytotoxicity | HEK 293 viability, ATP luminescence (CellTiter-Glo), 48-72 h | Potency, µM (highest dose often 115 µM), hits mostly inhibitors | 94,000 compounds, 6.6% hits | AID 1345083; note: nearly all actives have a fitted effect of over 60% in size
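250 HEK 293 cells/well; compound by pintool; incubated 48 or 72 hr at 37 degree Celsius; CellTiter-Glo added, 10 min RT, luminescence imaged.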
NIH3T3 tox – NIH 3T3 cell cytotoxicity; AID 1345082; 94,000 compounds, 4.3% hits; NIH 3T3 viability, CellTiter-Glo ATP luminescence, 48-72 h; Potency, µM (highest dose often 96.7 µM), hits mostly inhibitors; note: nearly all actives have a fitted effect of over 55% in size
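ATP-dependent luminescence (CellTiter-Glo) served as the viability signal for NIH 3T3 cells treated with compound for 48 or 72 hr at 37 °C.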
Each line names hits and unclear results; the compound was inactive in the other large screens; ! = not active in a repeat. A selection: hits, their analogues and other compounds. The true share with any hit is near 11%. Unless noted, calls come from the whole dose curve; as a rule, active = well fitted curve in the direction sought with a large enough effect; inconclusive = small, poorly fitted or top-dose-only effect, or another doubt; inactive = no such curve, though single readings can be large; an effect the other way counts as inactive or inconclusive.

O=C(NC1CCCC1)c1ccc2nnc(C3CCOCC3)n2c1	none (no result: Luciferase inh, hNpr1 antagonist)
OC1CN(Cc2ccccc2)CCN(Cc2cn[nH]c2-c2ccc(Cl)cc2)C1 (stereo not drawn)	HEK293 tox inconclusive, NIH3T3 tox inconclusive
c1ccc(-c2nnc([C@H]3CCN(Cc4ccco4)C3)o2)cc1	Luciferase inh 50.1µM, HEK293 tox inconclusive
O=C(c1ccc2n[nH]nc2c1)N1CCC2(CC1)Nc1ccccc1NC2=O	none
CC(C)(C)COC(=O)N1C[C@H](C(N)=O)[C@H]2c3ccccc3N(CC3CC3)C(=O)[C@]21C	HEK293 tox inconclusive (no result: Luciferase inh, hNpr1 antagonist)
COCC(=O)NC1CCN(C(=O)c2ccc(-c3ncccc3C#N)cc2)CC1	none (no result: Luciferase inh, hNpr1 antagonist)
CCCNc1cc(N2CCC(CCC(=O)N3CCN(c4ccccc4F)CC3)CC2)ncn1	Luciferase inh inconclusive, hNpr1 antagonist 13µM, HEK293 tox inconclusive, NIH3T3 tox inconclusive
CC(Cc1cnccn1)NC(=O)c1ccc2nc(-c3ccc(F)cc3)cn2c1 (stereo not drawn)	Luciferase inh 40µM, HEK293 tox inconclusive
O=C(NC1CC1)C1CCCCN1Cc1ccc(-c2cccs2)cc1 (stereo not drawn)	HEK293 tox 45µM, NIH3T3 tox inconclusive (no result: Luciferase inh, hNpr1 antagonist)
COCCn1c(=O)c(C(=O)NCc2ccc(F)cc2)nc2cccnc21	none (no result: Luciferase inh, hNpr1 antagonist)
Cn1c(CN2CC[C@H](c3nc4ccccc4[nH]3)C2)nc2ccccc21	HEK293 tox 45µM, NIH3T3 tox inconclusive
Cc1cc(NC(=O)CN2C(=O)NC(c3ccccc3Cl)C3=C2COC3=O)ccc1Br (stereo not drawn)	Luciferase inh inconclusive, HEK293 tox 45µM, NIH3T3 tox 40µM
Cc1ccc(C2(C(=O)N[C@@H]3COCC[C@@H]3OCc3ccccc3)CC2)cc1	HEK293 tox 45µM, NIH3T3 tox inconclusive
c1ccc(CCc2noc(-c3ccc(N4CCCOCC4)nc3)n2)cc1	Luciferase inh 32µM, hNpr1 antagonist inconclusive, HEK293 tox inconclusive, NIH3T3 tox inconclusive
O=C1c2cnc(-c3cncnc3)nc2OCCN1c1cccc(C(F)(F)F)c1	NIH3T3 tox 39.8µM
CCn1ccc(C(=O)NC2CCCN(c3cc(-c4ccc(Cl)cc4)[nH]n3)C2)n1 (stereo not drawn)	Luciferase inh 35µM, HEK293 tox inconclusive, NIH3T3 tox inconclusive
O=C(c1ccc(-c2ncc3cnc(C4=CCOCC4)cn23)cc1)N1CCc2ccccc2C1	HEK293 tox 79µM, NIH3T3 tox inconclusive
O=C(CN1C(=O)NC(c2ccc(Cl)cc2)C2=C1COC2=O)Nc1cc(F)ccc1F (stereo not drawn)	HEK293 tox 45µM, NIH3T3 tox inconclusive
COCCN1CCC2(CCC1=O)CCN(C(=O)Nc1cc(C)ccc1OC)CC2	none (no result: Luciferase inh, hNpr1 antagonist)
O=C1CC(c2noc(-c3ccco3)n2)CN1C1CCCCC1 (stereo not drawn)	none
Cc1ccsc1C(=O)N1CCC2(CC1)CC(N1CCOCC1)CCO2 (stereo not drawn)	none (no result: Luciferase inh, hNpr1 antagonist)
COC(=O)CNC(=O)c1ccc(-c2ccc(OC)nn2)cc1Cl	none (no result: Luciferase inh, hNpr1 antagonist)
CN1CCN(C(=O)c2cc(-c3ccccc3F)nc3c2cnn3C)CC1	none (no result: Luciferase inh, hNpr1 antagonist)
Cc1nn(-c2ccccc2)c2c1C(C)N(C1CN(C(=O)NC(C)C)C1)C2=O (stereo not drawn)	NIH3T3 tox inconclusive (no result: Luciferase inh, hNpr1 antagonist)
O=C(NCC(F)F)C1CCCCN1Cc1ccc(-c2ccsc2)cc1 (stereo not drawn)	HEK293 tox 40µM, NIH3T3 tox inconclusive (no result: Luciferase inh, hNpr1 antagonist)
Cc1ccc(C(=O)N2CCCN(c3ccc4nnc(C)n4n3)CC2)cc1	none (no result: Luciferase inh, hNpr1 antagonist)
O=C(NCc1cccc(F)c1)C1CCN(C(=O)c2ncn3c2COC(c2ccccc2)C3)CC1 (stereo not drawn)	Luciferase inh 5µM, HEK293 tox inconclusive
CN1CC(=O)N(C2CCCC2)Cc2c1ncnc2N1CCC(N2CCOCC2)CC1	none (no result: Luciferase inh, hNpr1 antagonist)
CCC1=C(C(=O)OC)C(c2cccc(C)c2)N2C(CC(=O)Nc3ccc(OC)cc3)=CSC2=N1 (stereo not drawn)	HEK293 tox 40µM, NIH3T3 tox inconclusive
Cc1cc(Cn2cc3c4c(cccc42)[C@H](CC(C)C)N[C@H](C(=O)NCc2ccccn2)C3)no1	HEK293 tox 32µM, NIH3T3 tox inconclusive
O=C(NC1CCN(c2nccc(Nc3ccccc3F)n2)CC1)c1cccc(Cl)c1	HEK293 tox inconclusive, NIH3T3 tox 32µM (no result: Luciferase inh, hNpr1 antagonist)
CCS(=O)(=O)Nc1ccc(-c2nc(C3CCOC3)no2)cc1 (stereo not drawn)	none
Cc1cccc(-c2nc3ccc(C(=O)NCc4ccc(Cl)cc4)cc3o2)n1	none (no result: Luciferase inh, hNpr1 antagonist)
CN(C(=O)c1ccc2c(c1)NC(C)(CNCc1ccccc1)CO2)c1ccccc1 (stereo not drawn)	HEK293 tox inconclusive, NIH3T3 tox inconclusive
O=c1ncn(CC2CC2)c2ccc(-c3ccc(Cl)cc3)nc12	NIH3T3 tox inconclusive
CC#CCn1cc2c3c(cccc31)[C@H](CC(C)C)N[C@H](C(=O)N1CCN(C)CC1)C2	HEK293 tox inconclusive, NIH3T3 tox 89.1µM
CCOc1cccn2c(=O)c(-c3cc(C)n(-c4ccc(Cl)cc4)n3)c(C)nc12	HEK293 tox inconclusive
COCCCn1c(C)cnc1C1CCN(C(=O)NCC(=O)OC)C1 (stereo not drawn)	none
O=C(CNC(=O)c1ccc(-c2cnc3ccccc3c2)cc1)NCC1CCCCC1	HEK293 tox 40µM, NIH3T3 tox inconclusive (no result: Luciferase inh, hNpr1 antagonist)
Cc1cccc(C(=O)N2CCC(Cc3nncn3CC3CC3)CC2)c1	none
CC1CCC2(CC1)NC(=O)N(CC(=O)Nc1ccc(C(C)C)cc1)C2=O (stereo not drawn)	HEK293 tox 28µM, NIH3T3 tox inconclusive
COc1ccc(CNC(=O)c2nc3cccnc3n(Cc3ccc(OC)cc3)c2=O)cc1	HEK293 tox 79.4µM!, NIH3T3 tox inconclusive (no result: Luciferase inh, hNpr1 antagonist)
Cc1ccc(NC(=O)Nc2cccc(-c3ccc(N4CCOCC4)nn3)c2)cc1F	Luciferase inh inconclusive
COc1ccc(CCN2CCC(CN(C)Cc3ccc(C#CCCO)cc3)CC2)cc1	HEK293 tox inconclusive, NIH3T3 tox inconclusive
CCCC1=Nc2cc(C(=O)NCCCN3CCCCC3CC)ccc2Sc2ccc(C)cc21 (stereo not drawn)	HEK293 tox inconclusive, NIH3T3 tox 7.1µM
COc1cccc(-c2ccc(NC(=O)C3CCCN3C(=O)CNC(C)=O)cc2)c1 (stereo not drawn)	HEK293 tox inconclusive
CN1C[C@H](C(=O)Nc2ccccc2)C[C@H]1c1cccc(C(F)(F)F)c1	HEK293 tox 79.4µM, NIH3T3 tox 44.7µM
CC(C)C[C@@H]1N[C@H](C(=O)N2CCOCC2)Cc2cn(CC3CC3)c3cccc1c23	HEK293 tox 89.1µM, NIH3T3 tox inconclusive
Cc1nnc2ccc(N3CCCC(NC(=O)C4CCCC4)C3)nn12 (stereo not drawn)	HEK293 tox inconclusive (no result: Luciferase inh, hNpr1 antagonist)
O=C(C1CCCCN1Cc1ccc(-c2ccsc2)cc1)N1CCC(Cc2ccccc2)CC1 (stereo not drawn)	HEK293 tox inconclusive, NIH3T3 tox 35µM (no result: Luciferase inh, hNpr1 antagonist)
